These results are taken from PubChem BioAssay (NCI).

This is part of a sample that, as a whole, favours compounds with a hit. Of some 83,000 tested, about 20% had one in any assay.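 Cell lines were cultured in 96-well plates, exposed to a single compound concentration, and assessed for percent growth 48 hours later.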 Unmarked numbers belong to inactive results. Calls of active or inactive are those of the source. Rule for the calls: active = growth percent below 10; inactive = the rest.

Among the test systems are SR leukemia; RPMI-8226 leukemia; OVCAR-8 ovarian; OVCAR-5 ovarian; OVCAR-4 ovarian; SK-OV-3 ovarian; IGROV1 ovarian; OVCAR-3 ovarian; HS 578T breast; NCI/ADR-RES ovarian; T-47D breast; BT-549 breast; MDA-MB-435 melanoma; SW-620 colon; MCF7 breast; HCT-116 colon; HCC-2998 colon; KM12 colon.
Common to all, as to experiment: NCI-60 one-dose screen, 48 h (100 = growth as untreated, 0 = no growth, -100 = all killed)
What all share (settings): 10 µM

`CCOC(=O)c1cc2c(n1Cc1cccc(OC)c1)-c1oncc1CC2`: the growth was 13.3% in the assay on SR leukemia; 37% in the assay with RPMI-8226 leukemia; 41.7% in the assay with OVCAR-8 ovarian; 73% in the assay with OVCAR-5 ovarian; 69.1% in the assay on OVCAR-4 ovarian; 29.7% in the assay with SK-OV-3 ovarian. The growth is 19.6% in the assay on IGROV1 ovarian; -16.4% (active) in the assay with OVCAR-3 ovarian; -15.6% (active) in the assay with HS 578T breast; 6.41% (active) in the assay on NCI/ADR-RES ovarian; 38.9% with T-47D breast; 28.3% in the assay on BT-549 breast. Besides, the growth was -23.5% (active) with MDA-MB-435 melanoma; 23% with SW-620 colon; 14.1% in the assay on MCF7 breast; 14.9% in the assay on HCT-116 colon; 58.6% in the assay on HCC-2998 colon; 32.5% in the assay with KM12 colon.

For `Cc1ccc(C2C=C(c3ccc(Cl)cc3)N=C3SC=CN32)c(Br)c1` (configuration not stated), the growth in the assay with SR leukemia was 0.074% (active); in the assay on RPMI-8226 leukemia, -0.582% (active); in the assay with OVCAR-8 ovarian, 80%; with OVCAR-5 ovarian, 92.8%; in the assay on OVCAR-4 ovarian it was 67.4%; with SK-OV-3 ovarian it was 101%. Besides, the growth is 75.7% in the assay on IGROV1 ovarian; 87.1% with OVCAR-3 ovarian; 94.1% in the assay with HS 578T breast; 85.6% with NCI/ADR-RES ovarian; 56.8% in the assay on T-47D breast; 61.1% in the assay on BT-549 breast. In addition, the growth is 47.1% in the assay on MDA-MB-435 melanoma; 53.9% in the assay on SW-620 colon; 21.5% with MCF7 breast; 5.04% (active) with HCT-116 colon; 91.4% in the assay on HCC-2998 colon; 78.5% in the assay with KM12 colon.

On to `Oc1[nH]c2ccccc2c1/C=c1/cc2c(c(-c3ccc(C(F)(F)F)cc3)n1)=Nc1ccccc1-2`, for which the growth with SR leukemia was 4.59% (active); in the assay with RPMI-8226 leukemia, 12%; with OVCAR-8 ovarian, 63.5%; in the assay on OVCAR-5 ovarian it was 70.5%; in the assay on OVCAR-4 ovarian, 50.5%; with SK-OV-3 ovarian it was 79%. In addition, the growth in the assay with IGROV1 ovarian is 71.2%; in the assay on OVCAR-3 ovarian, 20.2%; in the assay on HS 578T breast, 74.8%; in the assay with NCI/ADR-RES ovarian, 31.7%; in the assay on T-47D breast, 37.5%; in the assay on BT-549 breast, 82.7%. Moreover, the growth in the assay on MDA-MB-435 melanoma was 4.17% (active); with SW-620 colon it was 41.8%; in the assay with MCF7 breast, 11.3%; with HCT-116 colon, 30%; in the assay with HCC-2998 colon, 54.7%; in the assay with KM12 colon, 36.2%.

Regarding `CCCCCCCCCCCCCC[n+]1ccc(C)cc1`, the growth with SR leukemia is -38.2% (active); in the assay with RPMI-8226 leukemia, -29.7% (active); in the assay on OVCAR-8 ovarian, -19.1% (active); in the assay on OVCAR-5 ovarian, 3.81% (active); in the assay on OVCAR-4 ovarian it was 7.84% (active); with SK-OV-3 ovarian it was -24.2% (active). Further, the growth in the assay with IGROV1 ovarian is -79.5% (active); in the assay on OVCAR-3 ovarian, -57.2% (active); in the assay with HS 578T breast, -22.6% (active); in the assay with NCI/ADR-RES ovarian, 66.6%; in the assay with T-47D breast it was 12.4%; in the assay on BT-549 breast, -45% (active). The growth in the assay on MDA-MB-435 melanoma is -64.8% (active); in the assay with SW-620 colon it was -3.73% (active); with MCF7 breast, 0.934% (active); in the assay on HCT-116 colon, 0.372% (active); with HCC-2998 colon, -69.7% (active); with KM12 colon, -97.9% (active).

Regarding `NC(N)=NS(=O)(=O)c1ccc(Nc2ccc3nnc(-c4ccncc4)n3n2)cc1`, the growth with SR leukemia was 96.9%; with RPMI-8226 leukemia, 104%; in the assay on OVCAR-8 ovarian it was 96.7%; with OVCAR-5 ovarian, 100%; in the assay with OVCAR-4 ovarian it was 103%; in the assay on SK-OV-3 ovarian it was 104%. Moreover, the growth was 113% with IGROV1 ovarian; 110% in the assay with OVCAR-3 ovarian; 99.6% in the assay on HS 578T breast; 105% with NCI/ADR-RES ovarian; 96.4% in the assay with T-47D breast; 112% with BT-549 breast. The growth in the assay with MDA-MB-435 melanoma was 110%; with SW-620 colon, 97.6%; in the assay on MCF7 breast it was 91.3%; in the assay on HCT-116 colon it was 100%; in the assay with HCC-2998 colon, 99.1%; in the assay with KM12 colon it was 100%.

For the compound `CC(C)=C1CCC(C)C/C1=N\N=C(N)N` (configuration not stated), the growth with SR leukemia is 105%; in the assay on RPMI-8226 leukemia, 96.7%; with OVCAR-8 ovarian it was 104%; in the assay with OVCAR-5 ovarian it was 110%; in the assay on OVCAR-4 ovarian, 107%; in the assay with SK-OV-3 ovarian, 106%. Further, the growth in the assay with IGROV1 ovarian is 98.6%; in the assay on OVCAR-3 ovarian, 113%; in the assay with HS 578T breast, 105%; with NCI/ADR-RES ovarian it was 101%; with T-47D breast it was 97.4%; in the assay on BT-549 breast, 107%. The growth in the assay with MDA-MB-435 melanoma is 101%; in the assay on SW-620 colon, 103%; with MCF7 breast, 92.4%; with HCT-116 colon, 102%; with HCC-2998 colon it was 109%; in the assay on KM12 colon, 107%.

Regarding `O=S(=O)(NC1c2ccccc2Oc2ccccc21)c1cc(Cl)ccc1Cl`, the growth in the assay on SR leukemia was 66.8%; in the assay with RPMI-8226 leukemia, 96.7%; with OVCAR-8 ovarian, 93.5%; with OVCAR-5 ovarian, 109%; in the assay on OVCAR-4 ovarian, 80.9%; in the assay on SK-OV-3 ovarian, 98.1%. In addition, the growth in the assay with IGROV1 ovarian was 95.5%; in the assay on OVCAR-3 ovarian, 98.7%; in the assay on HS 578T breast, 102%; in the assay with NCI/ADR-RES ovarian, 93.5%; in the assay on T-47D breast, 74.1%; in the assay with BT-549 breast it was 91.1%. Besides, the growth is 105% with MDA-MB-435 melanoma; 87.5% with SW-620 colon; 91.9% in the assay on MCF7 breast; 90.4% in the assay with HCT-116 colon; 99.1% in the assay on HCC-2998 colon; 102% in the assay on KM12 colon.

For the compound `O=S(=O)(O)C1(O)CCCCC1`, the growth is 83.1% in the assay with SR leukemia; 81.5% with RPMI-8226 leukemia; 79.3% in the assay with OVCAR-8 ovarian; 90.5% with OVCAR-5 ovarian; 79.1% with OVCAR-4 ovarian; 94.9% in the assay on SK-OV-3 ovarian. Also, the growth in the assay with IGROV1 ovarian is 65.9%; in the assay with OVCAR-3 ovarian it was 103%; in the assay with HS 578T breast, 104%; in the assay on NCI/ADR-RES ovarian, 95.4%; with T-47D breast, 85.7%; in the assay on BT-549 breast it was 112%. In addition, the growth with MDA-MB-435 melanoma was 89.2%; in the assay on SW-620 colon, 81.5%; in the assay with MCF7 breast, 78%; in the assay on HCT-116 colon, 50.9%; in the assay on HCC-2998 colon, 110%; in the assay on KM12 colon it was 82.9%.

`COc1cc(C)c2sc3ccccc3c(=O)c2c1NCCN(C)C`: the growth in the assay with SR leukemia was 3.64% (active); with RPMI-8226 leukemia, 33.3%; in the assay with OVCAR-8 ovarian, 40.5%; in the assay with OVCAR-5 ovarian, 87%; with OVCAR-4 ovarian, 72.8%; with SK-OV-3 ovarian, 65.7%. The growth is 29.3% with IGROV1 ovarian; 87.4% in the assay on OVCAR-3 ovarian; 58.6% in the assay on HS 578T breast; 61.9% in the assay on NCI/ADR-RES ovarian; 78.4% in the assay on T-47D breast; 93.8% with BT-549 breast. Moreover, the growth in the assay on MDA-MB-435 melanoma was 12%; in the assay on SW-620 colon it was 34.9%; in the assay with MCF7 breast, 22.2%; with HCT-116 colon it was 43%; in the assay with HCC-2998 colon, 28.9%; with KM12 colon, 65%.
